RECQ1 inh-1: blocks DNA unwinding by human RECQ1 | RECQ1 DNA unwinding, red fluorescence kinetic read | Potency, µM (doses to about 57.3 µM), for the others: at the highest dose activity, negative = inhibition, hits mostly inhibitors | 240,000 compounds, 0.54% hits | P46063;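 note: plate controls were vehicle for no effect and no enzyme for full effect; nearly all actives have a fitted effect of over 30% in size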
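50 nM RECQ1T1 preincubated 15 min with compound in Tris pH 8.0 buffer with MgCl2, DTT, Tween-20 and 2.5 ug/ml poly(dI-dC); started with 200 nM TAMRA/BHQ-2 forked duplex and 2 mM ATP. Unwinding read as fluorescence (525/598 nm), two reads 2 h apart.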
FEN1 inhibitor: blocks human flap endonuclease 1; P39748; Recombinant FEN1 flap cleavage, fluorescence, 15 min; Potency, µM (titrated, usually from 114 µM), without a hit: at the highest dose activity change, negative = inhibition, actives largely listed as inhibitors; 390,000 compounds, 0.35% hits; AID 588795; note: nearly all actives have a fitted effect of over 65% in size
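Steps: FEN1 (10 nM) dispensed; compound added by pin tool; 15 min at room temperature; substrate added to 50 nM final; reads at 0 min and 15 min; data normalized and fitted (four-parameter Hill).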
APEX1 inh: APE1 (human) endonuclease inhibition | Potency, µM (top dose mostly 65.8 µM), for the others: at the top dose activity change, negative = inhibition, actives largely listed as inhibitors | 350,000 compounds, 0.35% hits | recombinant APE1, TAMRA/BHQ-2 abasic DNA cleavage fluorescence | P27695;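 note: plate controls were vehicle for no effect and reference inhibitor for full effect; nearly all actives have a fitted effect of over 55% in size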
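APE1 at 0.75 nM final was preincubated with compound 15 min at room temperature, then 50 nM double-stranded THF abasic-site substrate (5'-TAMRA/3'-BHQ-2) was added. Fluorescence (ex 525/em 598 nm) was read kinetically; third-minus-first read gave activity.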
BLM inh: inhibitors of human Bloom syndrome helicase BLM | P54132 | 350,000 compounds, 0.2% hits | AID 2528 | Potency, µM (doses to about 56.1 µM), without a hit: top-dose activity change, negative = inhibition, hits mostly inhibitors | recombinant BLM DNA unwinding, fluorescence dequenching;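 note: plate controls were vehicle for no effect and no enzyme for full effect; nearly all actives have a fitted effect of over 35% in size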
TDP1 inh: blocks human tyrosyl-DNA phosphodiesterase 1; Q9NUW8; recombinant TDP1, AlphaScreen DNA substrate cleavage; Potency, µM (highest dose often 130 µM), for inactives: top-dose activity change, negative = inhibition, hits mostly inhibitors; 350,000 compounds, 0.28% hits; AID 485290; note: nearly all actives have a fitted effect of over 40% in size
Target sequence (Q9NUW8 whole entry, looked up): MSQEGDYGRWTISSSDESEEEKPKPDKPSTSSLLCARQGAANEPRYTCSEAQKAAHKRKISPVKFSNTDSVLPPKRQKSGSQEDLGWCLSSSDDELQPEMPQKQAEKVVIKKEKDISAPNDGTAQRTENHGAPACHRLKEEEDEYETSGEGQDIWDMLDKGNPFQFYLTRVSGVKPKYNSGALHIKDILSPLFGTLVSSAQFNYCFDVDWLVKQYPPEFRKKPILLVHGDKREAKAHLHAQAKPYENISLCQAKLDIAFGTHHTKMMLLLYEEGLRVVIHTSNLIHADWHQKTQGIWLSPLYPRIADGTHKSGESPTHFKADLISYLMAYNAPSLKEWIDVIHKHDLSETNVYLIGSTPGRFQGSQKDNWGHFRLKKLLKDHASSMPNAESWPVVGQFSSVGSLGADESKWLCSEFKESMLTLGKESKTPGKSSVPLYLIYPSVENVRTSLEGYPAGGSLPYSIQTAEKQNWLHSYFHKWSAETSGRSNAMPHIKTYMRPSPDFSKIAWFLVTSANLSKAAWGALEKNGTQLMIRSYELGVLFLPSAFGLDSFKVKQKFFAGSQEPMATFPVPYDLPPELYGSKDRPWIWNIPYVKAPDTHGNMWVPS
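Tdp1 1 nM final; 15 min RT w/ cpd; substrate 15 nM, 5 min; beads 10 ug/ml, 10 min; AlphaScreen read. Neg ctrl: no enzyme.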
RECQ1 conf: confirmation of human RECQ1 helicase inhibitors; shares compounds with RECQ1 inh-1; RECQ1 helicase DNA unwinding, fluorescence; Potency, µM (series often up to 229 µM), without a hit: top-dose activity change, negative = inhibition, actives largely listed as inhibitors; 610 compounds, 28% hits; AID 2708; note: nearly all actives have a fitted effect of over 45% in size
ADP FP counter: ADP displacement flagged in RECQ1 inhibitor counter-screen; shares compounds with RECQ1 inh-1; ADP fluorescence polarization displacement counterscreen; Potency, µM (doses to about 228 µM), for inactives: top-dose activity change, negative = inhibition, hits mostly inhibitors; 530 compounds, 27% hits; note: nearly all actives have a fitted effect of over 45% in size
RECQ1 inh-2: RECQ1 helicase inhibition confirmed, round 2 | Potency, µM (top dose mostly 119 µM), without a hit: at the top dose activity, negative = inhibition, hits mostly inhibitors | shares compounds with RECQ1 inh-1 | recombinant RECQ1 DNA unwinding, red fluorescence | 1,100 compounds, 15% hits; note: nearly all actives have a fitted effect of over 50% in size
Numbers without * were called inactive; i = inactive; ? = inconclusive; . = no result given; + = active, no number; [ ] = dose if it differs, or a comment. A selection: hits, their analogues and other compounds. The true share with any hit is near 0.92%. Calls come from the whole dose curve; as a rule, active = well fitted curve in the direction sought with a large enough effect; inconclusive = small, poorly fitted or top-dose-only effect, or another doubt; inactive = no such curve, though single readings can be large; an effect the other way counts as inactive or inconclusive. Unless noted, % is set by controls: 0 for no effect and ±100 for the full control effect; potency is the fitted concentration of half-maximal effect.

SMILES	RECQ1 inh-1	FEN1 inhibitor	APEX1 inh	BLM inh	TDP1 inh	RECQ1 inh-2	others
O=C(COC(=O)c1ccc(S(=O)(=O)N2CCOCC2)cc1)NC1CCCCCCC1	i	11.0%	0.1%	0.0%	0.0%	.
COC(=O)c1nnc(SC)nc1C(=O)OC	6.8%	.	-0.1%	-7.6%	-4.4%	.
CC1(C)c2ccccc2N2CCC(=O)NC21/C=C/c1ccco1 (configuration not stated)	?	-1.2%	-3.1%	-6.5%	0.0%	-4.2%
COc1ccc(-n2nc(C(=O)NCC(=O)NCC3CCCO3)c3ccccc3c2=O)c(OC)c1 (configuration not stated)	-3.1%	3.5%	-1.4%	-6.1%	3.1%	.
Cc1cc(N2CCN(c3nc(-c4ccccc4)cs3)CC2)c2ccccc2n1	8.91µM*	7.3%	19.2%	-10.7%	3.7%	-7.5%	RECQ1 conf=0.1%[114 µM];ADP FP counter=-1.6%[91.9 µM]
COc1ccc(-n2c(N)c(C(=O)NCC3CCCO3)c3nc4ccccc4nc32)c(OC)c1 (configuration not stated)	?	-16.3%	?	-10.0%	1.0%	-19.5%
COCc1cc(C)n(CC(=O)N/N=C/c2ccc(-c3ccc(Cl)c(C(=O)O)c3)o2)c(=O)c1C#N	-8.2%	4.6%	-3.2%	4.0%	.	.
CCCN1CCC(=O)N(CCC#N)CC1	.	22.4%	.	.	.	.
Cc1ccc(NC(=O)c2c3c(nc4ccccc24)CCC3)cc1S(=O)(=O)N(C)C	?	-5.7%	?	-12.0%	-10.8%	?
CC(=O)Nc1ccc(S(=O)(=O)NCc2ccc3c(c2)cc(C)n3C)cc1	31.6µM*	?	-7.8%	-23.8%	3.9%	50.1µM*
O=C(COC(=O)c1ccc(S(=O)(=O)N2CCc3ccccc3C2)cc1)NC1CCS(=O)(=O)C1 (configuration not stated)	?	0.8%	0.3%	-3.1%	0.0%	?
CCC[C@H]1C[C@H](C(=O)NC(C(C)Cl)C2O[C@@H](SC)C(OP(=O)(O)O)[C@@H](O)[C@@H]2O)N(C)C1 (some centres not stated)	i	.	.	-8.5%	10.2%	.
O=C(COC(=O)c1ccc(Br)o1)NCCc1ccccc1	-4.0%	-2.8%	-3.3%	2.1%	2.3%	.
O=C1CC(c2ccco2)Cc2[nH]c(=O)c(C(=O)Nc3ccccc3)cc21 (configuration not stated)	.	-11.6%	.	.	.	.
COc1ccccc1Nc1nc(NCCO)c2ccccc2n1	-0.1%	.	11.9%	2.9%	2.9%	.
Nc1nc(Nc2ccccc2)nc(NCc2ccco2)c1[N+](=O)[O-]	?	-22.8%	0.0%	?	10.6%	79.4µM*
CCN(CCCCN1C(=O)c2ccccc2C1=O)c1ccc2c(c1)C(=O)N(C)C2=O	28.2µM*	-22.6%	?	-24.0%	.	?
COc1cc(/C=C(/C#N)c2nc3ccccc3[nH]2)ccc1OCc1ccc(C(=O)O)o1	-1.3%	?	-4.4%	-0.2%	-3.8%	.
CN(CC(=O)Nc1ccc(F)cc1)C(=O)c1cc(-c2ccco2)nc2ccccc12	.	9.7%	-32.8%	.	.	.
O=C1N/C(=C/c2cccn2-c2ccccc2)C(=O)N1Cc1ccccc1F	2.8%	-0.5%	1.5%	-5.0%	0.0%	.
CC1CCCCC1NC(=S)NC(=O)c1ccccc1Br (configuration not stated)	39.8µM*	-15.5%	7.9%	-8.7%	0.6%	-12.8%
Cc1ccc(-n2nc(-c3ccco3)cc2C(=O)O)cc1	20µM*	-8.5%	?	0.5%	.	?
COC(=O)/C(C#N)=C/c1c(Oc2cccc(C)c2)nc2ccccn2c1=O	-3.6%	-5.9%	6.9%	0.6%	4.2%	.
COC(=O)[C@H]1O[C@@H](c2cc(OC)c(C)c(OC)c2O)[C@H](C)[C@@H](O)[C@H]1C	-5.6%	.	-1.4%	3.2%	6.2%	.
N#CC1=C(N)Oc2ccc3ccc(O)cc3c2C1c1ccsc1 (configuration not stated)	?	-21.8%	-10.3%	-2.9%	2.7%	50.1µM*
SMILES	RECQ1 inh-1	FEN1 inhibitor	APEX1 inh	BLM inh	TDP1 inh	RECQ1 inh-2	others
CN(C)c1ccc(/C=C/c2ccnc3c(Cl)ccc(Cl)c23)cc1	.	1.6%	.	.	.	.
CCOc1cccc(NC(=O)c2ccc(S(=O)(=O)N3CCCC3)cc2)c1	12.6µM*	-22.4%	-4.6%	-2.7%	.	-18.7%
Cc1cccc(NC(=O)N2CC(=O)Nc3sc4c(c3C2c2ccccc2)CCCC4)c1C (configuration not stated)	.	1.0%	.	-2.0%	11.4%	.
Cc1ccc(COC(=O)c2ccc(-c3nnn(Cc4ccc(C)cc4)n3)cc2)cc1	.	-0.5%	.	-1.4%	-5.8%	.
CCSC1=NSC2=NC(=O)/C(=C\c3coc4ccccc4c3=O)C(=N)N12	-4.7%	?	-2.3%	-15.3%	-5.5%	.
NC(=O)c1sc2nc(-c3ccco3)ccc2c1N	11.2µM*	?	?	-7.3%	?	-16.6%
Cc1c(NC(=O)C(C)OC(=O)c2sc3ccccc3c2Cl)c(=O)n(-c2ccccc2)n1C (configuration not stated)	3.2%	-9.0%	0.4%	-11.2%	-2.8%	.
COc1cccc(NC(=O)CN2C(=O)NC3(CCCC3)C2=O)c1	.	0.8%	-2.8%	-1.3%	-4.1%	.
Cc1c(C)c2c(c(C)c1O)CCC(C)(COc1ccc(CC3SC(=O)NC3=O)cc1)O2 (configuration not stated)	?	.	-4.8%	-18.7%	25.2%	?
CNc1ccccc1	15.7%	-7.3%	-3.6%	.	0.3%	.
O=C(Nc1nc2ccc(SC(F)F)cc2s1)c1ccc(NS(=O)(=O)c2ccc(F)c(F)c2)cc1	?	?	-9.0%	-18.6%	2.4%	?
Nc1c(S(=O)(=O)O)cc(Nc2ccc(Cl)cc2)c2c1C(=O)c1ccccc1C2=O	31.6µM*	.	?	?	28.5%	50.1µM*
COc1ccc(N(CC(=O)N2c3ccccc3CC2C)S(=O)(=O)c2c(C)noc2C)cc1 (configuration not stated)	?	-23.6%	7.9%	-15.1%	1.1%	-17.8%
Cc1cn(C)c(CC(=O)N2CCN(c3ccccc3F)CC2)c1C(=O)O	.	18.2%	.	1.8%	-4.4%	.
C[C@H]1COC(=O)[C@H]2CCCN2C(=O)[C@@H](C)COC(=O)[C@H]2CCCN2C1=O	i[11.5 µM]	.	22.6%[12.4 µM]	5.6%[12.4 µM]	6.9%[21 µM]	.

Screening data from PubChem BioAssay.
